According to PubChem BioAssay (EPA / NIEHS):
Values joined by “and” are separate entries in the source; they are usually repeats but may differ in a detail not shown here. Identical values can stand only once. Results filed as inconclusive are left out. Where a structure was tested more than once in an assay, its records may differ in their call. Active and inactive are the calls of the source. Rule for the calls: active = hit-call score of the fitted dose curve at least 0.9, where 1 is the maximum; inconclusive = response in the unintended direction; inactive = score below 0.9.

Test system: zebrafish Estrogen Receptor (ER2b), gene 317733
Assay: ATG_zfER2b_XSP2: Attagene TRANS-FACTORIAL Multi-Species (XSP2) HepG2 Assay for zebrafish Estrogen Receptor (ER2b) (AID 2283823);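 note: fitted upward as reporter gain over DMSO so potency reflects activation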
Experimental: ATG_XSP2_multi-species_TRANS is a cell-based, multiplexed assay created by modifying the existing Attagene TRANS-FACTORIAL system to include a panel of nuclear receptors from some or all the following species: human (Homo sapiens), mouse (Mus musculus), frog (Xenopus laevis), zebrafish (Danio rerio), chicken (Gallus gallus), and turtle (Chrysemys picta). The ECOTOX-FACTORIAL format uses HepG2, a human liver cell line, with measurements taken at 24 hours after chemical dosing in a 24-well plate. Xsp2 included 3 nM 6-alpha-fluorotestosterone and 1.5 nM norgestrel to stimulate the androgen receptor.ATG_zfER2b_XSP2 is one of 29 assay components measured or calculated from the ATG_XSP2_multi-species_TRANS assay. It is designed to make measurements of mRNA induction, a form of inducible reporter, as detected with fluorescence intensity signals by Reverse transcription polymerase chain reaction (RT-PCR) and Capillary electrophoresis technology.The assay endpoint ATG_zfER2b_XSP2 was analyzed in the positive analysis fitting direction relative to DMSO as the negative control and baseline of activity. Using a type of inducible reporter, measures of mRNA for gain-of-signal activity can be used to understand the reporter gene at the transcription factor-level as they relate to the gene ER. Furthermore, this assay endpoint can be referred to as a primary readout, because this assay has produced multiple assay endpoints where this one serves a reporter gene function. To generalize the intended target to other relatable targets, this assay endpoint is annotated to the nuclear receptor intended target family, where the subfamily is steroidal.
Human liver HepG2 cells are transiently transfected with multiple reporter transcription units (MRTUs) in 6-well plates using FuGene 6 reagent (Roche; 3 ml FuGene/1 mg DNA). The MRTU constructs are regulated by a cis-regulating element (promoter). […] A major difference between the CIS and TRANS system is that in CIS activities of endogenous TFs are measured, whereas the TRANS assay evaluates changes in activities of exogenous, chimeric NR-Gal4 proteins. […] At the end of 24 hour incubation, total RNA was isolated using TriZol reagent (Invitrogen). The isolated RNA is then reverse-transcribed using oligo(dT) primer and Mo-MLV reverse transcriptase (Invitrogen) with DNAse I (Ambion) treatment for 30 min. The one-tenth of the produced cDNA was amplified by PCR using Taq DNA polymerase (Invitrogen) and two reporter sequence-specific primers. The PCR products were fluorescently labeled by primer extension with 6-arboxyfluorescein (6-FAM) 5'-labeled reporter sequence-specific primer (2 min at 95 C, 20 s at 68 C and 10 min at 72 C) and these products were digested with 5U of HpaI (New England Biolabs) for 2h at 37 C. The fragments were purified using Qiaquick PCR columns (Qiagen), analyzed on an ABI 3130xL genetic analyzer (Applied Biosystems) with peak positions identified by using a set of X-rhodamine (ROX)-labeled MapMarker1000 molecular weight standards (BioVentures). The raw capillary electrophoresis data was processed using Attagraph software (Attagene).

**Q.** How did the outcome turn out when `N[C@@H](Cc1cc(I)c(Oc2ccc(O)c(I)c2)c(I)c1)C(=O)O` was run?
**A.** inactive

**Q.** And the AC50?
**A.** 4.9 µM (active)

**Q.** `CC(C)CCCCCCc1ccc(O)cc1` was tested. Which AC50 did it give?
**A.** 1.44 µM (active)

**Q.** How did the AC50 turn out when `CSC(=O)c1cccc2nnsc12` was run?
**A.** 152 µM (active) and 121 µM (active)

**Q.** How did the AC50 turn out when `CC1(C)C(C=C(Cl)Cl)C1C(=O)OCc1cccc(Oc2ccccc2)c1` (stereo unspecified) was run?
**A.** 100 µM (active)

**Q.** How did the AC50 turn out when `CCCCC(CC)CN1C(=O)C2C3C=CC(C3)C2C1=O` (stereo unspecified) was run?
**A.** 51.4 µM (active)

**Q.** With `CC(=O)S[C@@H]1CC2=CC(=O)CC[C@]2(C)[C@H]2CC[C@@]3(C)[C@@H](CC[C@@]34CCC(=O)O4)[C@H]12` as the compound, how does the AC50 read?
**A.** 74 µM (active)

**Q.** What does the source list for `C#C[C@]1(O)CC[C@H]2[C@@H]3CCC4=CC(=O)CC[C@@H]4[C@H]3CC[C@@]21CC`?
**A.** AC50: 0.651 µM (active); outcome: inactive

**Q.** How did the AC50 turn out when `CCN(Cc1c(F)cccc1Cl)c1c([N+](=O)[O-])cc(C(F)(F)F)cc1[N+](=O)[O-]` was run?
**A.** 10.2 µM (active) and 4.04 µM (active)

**Q.** Which outcome does the source give for `C=CCOC(Cn1ccnc1)c1ccc(Cl)cc1Cl` (stereo unspecified) here?
**A.** inactive

**Q.** How did the AC50 turn out when `CC(C)(c1ccc(O)cc1)c1ccc(O)cc1` was run?
**A.** 2.08 µM (active)

**Q.** For `Oc1ccc(C(c2ccc(O)cc2)C(Cl)(Cl)Cl)cc1`, which AC50 is on record?
**A.** 0.524 µM (active)

**Q.** `CCCCC(CC)COC(=O)c1ccccc1C(=O)O` (stereo unspecified) was tested. Which AC50 did it give?
**A.** 48.9 µM (active)

**Q.** Which AC50 does the source give for `O=C(c1ccc(O)cc1O)c1ccc(O)cc1O` here?
**A.** 2.47 µM (active)

**Q.** For `CN(C)C(=O)Nc1ccc(Cl)c(Cl)c1`, which AC50 is on record?
**A.** 130 µM (active) and 65.2 µM (active)
